Pf growth 96h: P. falciparum growth inhibition at 96 hours; P. falciparum luciferase reporter growth, 96 h; Potency, µM (top dose mostly 28.7 µM), inactives show at the highest dose activity change, negative = inhibition, actives largely listed as inhibitors; 320,000 compounds, 6.9% hits; AID 504834; also: potency is read from the fitted curve at half-maximal effect; % is scaled to controls: 0 for no effect and ±100 for the full control effect
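P. falciparum expressing integrated firefly luciferase, in erythrocytes at 2% hematocrit, 0.05% parasitemia, incubated with compounds 96 h at 37 C, 5% CO2. Growth inhibition read as loss of luminescence; two-generation exposure targets delayed-death apicoplast inhibitors.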
Sm TGR inh: inhibitors of Schistosoma mansoni thioredoxin glutathione reductase. 360,000 compounds, 3% hits. AID 485364. purified TGR, DTNB reduction, TNB absorbance 405 nm. Potency, µM (highest dose often 114 µM), for inactives: at the highest dose activity change, negative = inhibition, actives largely listed as inhibitors; also: potency is read from the fitted curve at half-maximal effect; % is scaled to controls: 0 for no effect and ±100 for the full control effect; nearly all actives have a fitted effect of over 60% in size
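First, TGR (20 nM dispensed) and NADPH were mixed with compound. Second, a 15 min room-temperature incubation followed. Third, further NADPH and then DTNB were added to start the reaction. Finally, TNB absorbance was monitored kinetically.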
Pf growth 48h: inhibits P. falciparum growth in the first generation, 48 h; P. falciparum luciferase growth in erythrocytes, 48 h; Potency, µM (series often up to 28.7 µM), inactives show at the highest dose activity change, negative = inhibition, most hits filed as inhibitors; AID 504832; 310,000 compounds, 5.9% hits; also: potency is read from the fitted curve at half-maximal effect; % is scaled to controls: 0 for no effect and ±100 for the full control effect
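Parasite viability was followed by luminescence of a genomically integrated firefly luciferase. Cultures held 0.1% parasitemia at 2% hematocrit (final), incubated under 5% CO2 at 37 C.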
Cycloheximide cs: counter-screen for Shiga toxin inhibitors: cycloheximide protein synthesis inhibition; cell reporter, cycloheximide protein synthesis inhibition counterscreen; 300,000 compounds, 12% hits; max response, %; AID 2314; in the data active = max response mostly above about 13%, no sharp cut-off; inactive = mostly below about 14%; also: read at 38.3 µM for the half of the compounds with a filed dose; 0% is about no effect
Shiga toxin inh: inhibitors of Shiga toxin in Vero cells. AID 2315. inhibition, % at 38.7 µM. 290,000 compounds, 9.2% hits. Vero cells, Shiga toxin protein synthesis inhibition reporter; in the data active = inhibition mostly above about 28%, no sharp cut-off; inactive = mostly below about 43%; also: 0% is about no effect
NS1 function inh: blocks influenza NS1 protein function. Potency, µM (top dose mostly 46.1 µM), for inactives: top-dose activity, positive = more growth. 270,000 compounds, 0.4% hits. AID 2326; calls by dose curve; also: potency is read from the fitted curve at half-maximal effect; actives are rising curves; nearly all actives have a fitted effect of over 50% in size
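A cell-based growth assay was used: compounds that relieve NS1-induced slow growth of budding yeast raise OD600. Assay medium was yeast nitrogen base with ammonium sulphate and -URA supplement, pH 6.0, with 2% galactose.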
The depositor's hits bear a star. Hits are enriched below; roughly 21% of the tested compounds scored in any of these assays. Unless noted, calls follow the shape of the dose curve; as a rule, active = well fitted curve in the direction sought with a large enough effect; inconclusive = small, poorly fitted or top-dose-only effect, or another doubt; inactive = no such curve, though single readings can be large; an effect the other way counts as inactive or inconclusive.

For CC1CSc2ccccc2NC1=S (centres undefined) the results were Pf growth 96h -29%, Sm TGR inh -5%, Pf growth 48h -7%, Cycloheximide cs -1, Shiga toxin inh -1 and NS1 function inh 0%.
Screening CCOC(=O)c1c(NC(=O)COC(=O)c2ccc(C)s2)sc2c1CC(C)(C)NC2(C)C returned Pf growth 96h 4%, Sm TGR inh 0% and Pf growth 48h -6%.
Screening CC(=C/C(=O)O)/C=C/c1ccc([N+](=O)[O-])cc1 returned Pf growth 96h 40%, Sm TGR inh -1%, Pf growth 48h -6%, Cycloheximide cs 3, Shiga toxin inh -9 and NS1 function inh -25%.
Screening CCOc1ccccc1C(=O)Nc1ccc(C(=O)c2ccccc2)cc1 returned Pf growth 96h -22%, Sm TGR inh 4.5µM*, Pf growth 48h 0%, Cycloheximide cs 5, Shiga toxin inh 49 and NS1 function inh 13%.
Screening CCN(CC)S(=O)(=O)c1ccc2c(c1)c(=O)c(C(=O)N1CCN(c3cc(Cl)ccc3C)CC1)cn2C returned Sm TGR inh 8%.
`c1cc(-c2ccncc2)ccn1` gave Pf growth 96h -28%, Sm TGR inh 4%, Pf growth 48h -5%, Cycloheximide cs -4, Shiga toxin inh -6 and NS1 function inh -7%.
Screening CC1CC(C)CN(CCCNC(=O)CCNC(=O)Cn2ccc3ccccc3c2=O)C1 (centres undefined) returned Pf growth 96h 5.2µM*, Sm TGR inh 12%, Cycloheximide cs -2, Shiga toxin inh 30 and NS1 function inh 5%.
O=C(Cn1cnc2ccccc2c1=O)NCc1ccc2c(c1)OCO2 was read as Sm TGR inh 8%, Pf growth 48h 2%, Cycloheximide cs -4, Shiga toxin inh -16 and NS1 function inh 13%.
`O=C(NN=C1CCCC1)c1sc2ccccc2c1Cl` gave Pf growth 96h inconclusive, Sm TGR inh 3%, Pf growth 48h inconclusive, Cycloheximide cs 38* and Shiga toxin inh 43*.
Screening Cc1ccc(NC(=O)Cn2cccc2)cc1 returned Pf growth 96h 22%, Sm TGR inh 4%, Pf growth 48h 25%, Cycloheximide cs 5 and Shiga toxin inh 20.
Screening CCOC(=O)c1cc(CC)sc1NC(=O)COC(=O)c1ccccn1 returned Pf growth 96h 4%, Sm TGR inh -1% and Pf growth 48h inconclusive.
CCOC(=O)C1CCCN(S(=O)(=O)CCNC(=O)c2cccc(OC)c2)C1 (centres undefined) was read as Pf growth 96h -24%, Sm TGR inh -3% and Pf growth 48h 7%.
For COc1ccc(C2=C(N)c3ccccc3C2=O)cc1 the results were Pf growth 96h 10µM*, Sm TGR inh 4%, Pf growth 48h -5%, Cycloheximide cs 42*, Shiga toxin inh 102 and NS1 function inh -6%.
Screening O=C(OCCCc1cc2ccccc2c(=O)o1)c1ccc(F)cc1 returned Pf growth 96h 70%, Sm TGR inh 35µM* and Pf growth 48h 73%.
For CC(C)C1N=C(c2ccc3c(c2)OCO3)CC(c2ccccc2O)N1 (centres undefined) the results were Sm TGR inh -30%, Pf growth 48h inconclusive, Cycloheximide cs 39*, Shiga toxin inh 79* and NS1 function inh -125%.
COc1ccc(-c2ncncc2-c2csc(C)n2)c(O)c1OC was read as Sm TGR inh 0%, Pf growth 48h 8%, Cycloheximide cs -1, Shiga toxin inh -24 and NS1 function inh 4%.
For Cc1ccc(-c2nc3ccccc3s2)cc1S(=O)(=O)N1CCCC1 the results were Pf growth 96h inconclusive, Sm TGR inh -1%, Cycloheximide cs 30*, Shiga toxin inh 43 and NS1 function inh 15%.
Screening CCC1CCC(C(=O)NC(CCSC)C(=O)NCCN(CC(C)C)CC(C)C)CC1 (centres undefined) returned Pf growth 96h 15µM*, Sm TGR inh 1%, Pf growth 48h -26%, Cycloheximide cs 3 and Shiga toxin inh 10.
`O=C(COC(=O)c1cc(-c2ccccc2)nc2c(Cl)cccc12)c1ccc(F)cc1` gave Sm TGR inh -3%.
O=C(CN1C(=O)c2ccccc2S1(=O)=O)c1ccc2c(c1)OCCCO2 was read as Pf growth 96h 1.5µM*, Sm TGR inh 0%, Pf growth 48h inconclusive, Cycloheximide cs -11, Shiga toxin inh -27 and NS1 function inh 5%.
`COc1ccc(S(=O)(=O)N(Cc2nc(-c3ccccc3)no2)C2CCCCC2)cc1` gave Sm TGR inh 6%.
For CC(C)(C)C(=O)CC(=O)Nc1ccc(Cl)c(N)c1 the results were Pf growth 96h inconclusive, Sm TGR inh 0%, Pf growth 48h 79%, Cycloheximide cs 47*, Shiga toxin inh 167* and NS1 function inh -16%.
For CCCOc1ccc(-c2nnn(CC(=O)OCC)n2)cc1 the results were Pf growth 96h 2%, Sm TGR inh -2%, Pf growth 48h 40%, Cycloheximide cs 20*, Shiga toxin inh 44 and NS1 function inh -70%.
C/C(=N\NC(=O)CN1CCN(S(=O)(=O)c2ccc(C)cc2)CC1)c1ccc(O)cc1 was read as Pf growth 96h 1%, Sm TGR inh 2%, Pf growth 48h -15%, Cycloheximide cs 0, Shiga toxin inh 9 and NS1 function inh 6%.
`N#Cc1c(N)nc2c(c1-c1cccnc1)CCCCC2` gave Sm TGR inh 0%, Pf growth 48h inconclusive, Cycloheximide cs -2, Shiga toxin inh -8 and NS1 function inh -11%.
Screening Cc1ccc(NC(=O)N2CCC3(CC2)Oc2ccccc2C(=O)N3Cc2ccc(F)cc2)cc1 returned Sm TGR inh -4%.
For Cc1nc(SCC(=O)NCc2ccco2)nc(C)c1C the results were Pf growth 96h -9%, Sm TGR inh 22µM*, Pf growth 48h -9%, Cycloheximide cs -6, Shiga toxin inh 6 and NS1 function inh 9%.
For O=C(c1ccc([N+](=O)[O-])cc1[N+](=O)[O-])N1CCc2ccccc21 the results were Pf growth 96h inconclusive, Sm TGR inh -10%, Pf growth 48h -15%, Cycloheximide cs -3, Shiga toxin inh -10 and NS1 function inh 4%.
Cc1cccc(NC(=O)CN2C(=O)c3cccnc3Oc3ccc(Cl)cc32)c1C was read as Sm TGR inh 3%.
